RORgamma inh = inhibitors of mouse ROR gamma transcriptional activity; Drosophila S2 Gal4-RORgamma UAS-luciferase reporter, 20 h; hit rate 5.4% among 310,000; Potency, µM (highest dose often 53.6 µM), for the others: top-dose activity change, negative = inhibition, usual class: inhibitors; also: nearly all actives have a fitted effect of over 60% in size
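Using a luciferase readout, inhibitors were identified by reduced reporter activity in Drosophila cells coexpressing a copper-inducible Gal4–ROR gamma fusion and UAS-driven Photinus luciferase, incubated 20 hr after 700 uM copper sulfate.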
VP16 counter = Gal4-VP16 reporter inhibition counter-screen. Potency, µM (titrated, usually from 53.6 µM), for inactives: at the highest dose activity, negative = inhibition, actives largely listed as inhibitors. hit rate 3.5% among 310,000. AID 2546. Drosophila S2 Gal4-VP16 UAS-luciferase, luminescence, 20 h;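 also: Gal4-VP16 expression switched on by copper sulfate through the metallothionein promoter; nearly all actives have a fitted effect of over 50% in size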
TDP1 cell CPT = growth inhibition of DT40 Tdp1-/-;hTDP1 cells with camptothecin (screen for TDP1 inhibitors); chicken DT40 Tdp1-/-;hTDP1 cells + 20 nM CPT, ATP luminescence, 48 h; Potency, µM (highest dose often 46.2 µM), without a hit: at the highest dose activity change, negative = growth inhibition, actives largely listed as inhibitors; hit rate 12% among 420,000; AID 686979; also: nearly all actives have a fitted effect of over 55% in size
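Chicken DT40 Tdp1-/- cells stably complemented with human TDP1 were seeded at 400 cells/well in medium containing 20 nM camptothecin, exposed to pin-transferred compounds, and grown at 37 °C for at least 48 hr. Viability was read as ATP luminescence.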
DT40 TDP1 no CPT = qHTS for Inhibitors of human tyrosyl-DNA phosphodiesterase 1 (TDP1): qHTS in cells in absence of CPT; DT40 Tdp1-/- hTDP1 cells, no CPT, ATP luminescence, 48 h; hit rate 15% among 420,000; AID 686978, 2013; Potency, µM (top dose mostly 46.2 µM), for inactives: at the top dose activity change, negative = growth inhibition, hits mostly inhibitors; also: nearly all actives have a fitted effect of over 55% in size
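Chicken DT40 Tdp1-/- cells stably complemented with human TDP1 were seeded at 400 cells/well with DMSO in place of 20 nM camptothecin. After compound pinning, cells grew at least 48 hr at 37 °C; viability read by CellTiter-Glo luminescence.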
ELG1 repair inh = ELG1-dependent DNA repair inhibition. HEK293T ELG1-luciferase reporter, luminescence, 16 h; DNA damage induced by 5-fluorouridine. Potency, µM (titrated, usually from 46.1 µM), without a hit: at the highest dose activity change, negative = inhibition, usual class: inhibitors. AID 504467. hit rate 2.3% among 330,000; also: nearly all actives have a fitted effect of over 55% in size
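HEK293T cells expressing luciferase-tagged ELG1 (2,000/well) received 5-Fluorouridine plus compound or DMSO for 16 hr at 37 °C. Luciferase was read by ONE-Glo luminescence after 30 min at room temperature.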
12-LOX inh = inhibitors of human 12S-lipoxygenase ALOX12 | hit rate 1.1% among 580,000 | purified 12hLO, xylenol orange hydroperoxide absorbance | P18054 | AID 1671190 | Potency, µM (doses to about 108 µM), without a hit: at the top dose activity change, negative = inhibition, hits mostly inhibitors
Target sequence (P18054 whole entry, looked up): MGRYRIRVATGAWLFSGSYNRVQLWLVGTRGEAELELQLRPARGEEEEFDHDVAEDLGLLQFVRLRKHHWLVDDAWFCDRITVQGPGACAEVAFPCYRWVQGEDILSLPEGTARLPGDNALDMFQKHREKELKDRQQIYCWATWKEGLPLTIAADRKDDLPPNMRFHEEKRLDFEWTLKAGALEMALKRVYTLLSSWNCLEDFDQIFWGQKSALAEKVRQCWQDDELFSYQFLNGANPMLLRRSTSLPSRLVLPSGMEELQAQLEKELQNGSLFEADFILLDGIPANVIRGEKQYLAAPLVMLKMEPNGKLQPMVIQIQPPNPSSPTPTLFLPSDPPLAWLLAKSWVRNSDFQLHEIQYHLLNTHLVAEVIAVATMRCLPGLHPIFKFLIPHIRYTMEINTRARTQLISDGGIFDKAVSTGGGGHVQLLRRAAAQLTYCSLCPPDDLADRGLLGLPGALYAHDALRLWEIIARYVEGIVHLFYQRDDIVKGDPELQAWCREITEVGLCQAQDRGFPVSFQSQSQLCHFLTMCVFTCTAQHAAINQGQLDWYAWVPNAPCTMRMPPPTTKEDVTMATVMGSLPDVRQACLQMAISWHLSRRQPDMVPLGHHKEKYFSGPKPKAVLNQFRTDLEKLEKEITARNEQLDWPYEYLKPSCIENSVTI
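Purified human 12hLO at 150 nM in 25 mM Hepes, 0.01% Triton X-100, pH 7.0, preincubated 15 min at room temperature with compound. Reaction started with 40 uM arachidonic acid, 30 min at room temperature. Hydroperoxide measured by Fe-xylenol orange, 573/405 nm absorbance ratio.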
Starred values were filed as active, the others as inactive; [ ] = another dose, or the depositor's remark. An excerpt weighted towards active compounds, which were near 15% of everything screened. Calls follow the shape of the dose curve; as a rule, active = well fitted curve in the direction sought with a large enough effect; inconclusive = small, poorly fitted or top-dose-only effect, or another doubt; inactive = no such curve, though single readings can be large; an effect the other way counts as inactive or inconclusive. % is scaled to controls: 0 for no effect and ±100 for the full control effect; potency is read from the fitted curve at half-maximal effect.

`CN1C[C@H](C(=O)Nc2nccs2)C[C@H]1c1cccc(C(F)(F)F)c1` gave 12-LOX inh -12%[176 µM].
For O=C(Nc1nnc(C2=COCCO2)o1)c1cccc(Br)c1 the results were RORgamma inh 0.35µM*, VP16 counter 0.5µM*, TDP1 cell CPT inconclusive, DT40 TDP1 no CPT inconclusive, ELG1 repair inh 2% and 12-LOX inh 12%.
`Cc1cc(C)c2c(c1)cc(C)c1nnc(SCC(=O)Nc3ccc(S(=O)(=O)N4CCCCC4)cc3)n12` gave RORgamma inh -9%, VP16 counter 0%, TDP1 cell CPT inconclusive, DT40 TDP1 no CPT 21µM*, ELG1 repair inh 8% and 12-LOX inh -18%.
`Cc1ccccc1NC(=O)CSc1nc(COc2ccccc2)nc2ccccc12` gave RORgamma inh -38%, VP16 counter -23%, TDP1 cell CPT inconclusive, DT40 TDP1 no CPT -30%, ELG1 repair inh 26µM* and 12-LOX inh 2%.
For COc1cc(C(=O)Nc2cccc3ncccc23)cc(OC)c1OC the results were RORgamma inh 35µM*, VP16 counter -14%, TDP1 cell CPT -8%, DT40 TDP1 no CPT 0%, ELG1 repair inh inconclusive and 12-LOX inh 0%.
O=c1oc2cc(OS(=O)(=O)c3ccccc3)ccc2cc1-c1ccccc1 was read as 12-LOX inh 11%.
`O=C(CCn1cnc2ccccc21)N/N=C/c1ccccc1O` gave RORgamma inh 0.45µM*, VP16 counter 0.63µM*, TDP1 cell CPT inconclusive, DT40 TDP1 no CPT 23µM*, ELG1 repair inh inconclusive and 12-LOX inh 0%.
`COc1ccc(OC)c(Nc2c3c(nc4ccccc24)CCC3)c1` gave RORgamma inh 3%, VP16 counter -7%, TDP1 cell CPT 0.73µM*, DT40 TDP1 no CPT 0.58µM*, ELG1 repair inh inconclusive and 12-LOX inh 0%.
For CCCN1CCN(C(=O)c2cc(COc3ccc(F)cc3F)on2)CC1 the results were RORgamma inh 21%, VP16 counter 11%, TDP1 cell CPT inconclusive, DT40 TDP1 no CPT inconclusive, ELG1 repair inh 2% and 12-LOX inh 298%.
COc1cccc(N2CC(C(=O)NCC(F)F)NC2=O)c1 (configuration not stated) was read as 12-LOX inh 38%[176 µM].
For O=C(/C=C/c1cccs1)c1cc(Br)ccc1OC(=O)N1CCOCC1 the results were RORgamma inh inconclusive, VP16 counter inconclusive, TDP1 cell CPT inconclusive, DT40 TDP1 no CPT inconclusive, ELG1 repair inh 16µM* and 12-LOX inh 0%.
For CCN1CCN(C(=O)c2cc(COc3ccc(F)cc3F)on2)[C@@H](C)C1=O the results were RORgamma inh inconclusive, VP16 counter -23%, TDP1 cell CPT -41%, DT40 TDP1 no CPT 16µM*, ELG1 repair inh inconclusive and 12-LOX inh -7%.
`CCn1c(=O)n(CC)c2cc(Sc3ccccc3)c(NC(=O)c3ccccc3OC)cc21` gave 12-LOX inh -3%.
For COc1ccc(C(=O)CC(=O)C(=O)Nc2c(C)cccc2C)cc1 the results were RORgamma inh 6.3µM*, VP16 counter 5.6µM*, TDP1 cell CPT 21µM*, DT40 TDP1 no CPT 9.2µM*, ELG1 repair inh -25% and 12-LOX inh inconclusive.
For CC(C)Cc1nc(OCC(=O)O)c(C#N)c2c1CCCC2 the results were 12-LOX inh -44%.
`Cc1ccc(CNC(=O)[C@H](C)N2C(=O)N3CCc4c([nH]c5ccccc45)[C@@]3(C)C2=O)cc1` gave RORgamma inh -1%, VP16 counter -11%, TDP1 cell CPT inconclusive, DT40 TDP1 no CPT inconclusive, ELG1 repair inh inconclusive and 12-LOX inh 32%.
Screening Cc1ccc(/C=C/c2onc(C)c2S(=O)(=O)N2CCC(C(=O)Nc3ccc(C)c(N(C)C)c3)CC2)cc1 returned TDP1 cell CPT 8.2µM*, DT40 TDP1 no CPT 9.2µM* and 12-LOX inh -3%.
COc1cc2cc(CN(C(=O)Nc3ccccc3)C3CCCC3)c(=O)[nH]c2cc1OC was read as RORgamma inh 4%, VP16 counter 6%, TDP1 cell CPT -14%, DT40 TDP1 no CPT -23%, ELG1 repair inh inconclusive and 12-LOX inh 7%.
For Cc1ccc(CN2C(=O)COC[C@H]2C(=O)N2CCN(c3ccccc3F)CC2)cc1 the results were 12-LOX inh 2%.
`CCOc1cc2[nH]c(=O)n(Cc3ccc(C(=O)N4CCN(c5cccc(Cl)c5)CC4)cc3)c(=O)c2cc1OCC` gave TDP1 cell CPT 3.7µM*, DT40 TDP1 no CPT 2.6µM* and 12-LOX inh inconclusive.
Screening COc1cccc(S(=O)(=O)Nc2ccc(C(=O)N3CCCCCC3)cc2)c1 returned RORgamma inh 8.9µM*, VP16 counter 8.9µM*, TDP1 cell CPT inconclusive, DT40 TDP1 no CPT inconclusive, ELG1 repair inh -10% and 12-LOX inh inconclusive.
`COc1ccc(-n2nnnc2C(C)(C)Nc2ccc(C)cc2)cc1` gave 12-LOX inh -6%.
`COc1cc(OC)c2cc(-c3ccncc3)cnc2c1` gave RORgamma inh -38%, VP16 counter -11%, TDP1 cell CPT 24µM*, DT40 TDP1 no CPT 27µM* and 12-LOX inh inconclusive.
CC1(C(=O)Nc2ccc(Cl)cc2)Cc2c(-c3ccc4c(c3)OCO4)ccnc2O1 (configuration not stated) was read as TDP1 cell CPT inconclusive, DT40 TDP1 no CPT inconclusive and 12-LOX inh -4%.
COC(=O)c1ccc(NC(=O)c2ccc3nc(C)sc3c2)cc1 was read as RORgamma inh 0%[1.91 µM], VP16 counter 2%, TDP1 cell CPT -6%, DT40 TDP1 no CPT -1%, ELG1 repair inh inconclusive and 12-LOX inh 1%.
`O=C(Nc1ccc(Cl)cc1)Nc1ccc(Br)cn1` gave RORgamma inh 12%, VP16 counter -12%, TDP1 cell CPT 18µM*, DT40 TDP1 no CPT 18µM*, ELG1 repair inh inconclusive and 12-LOX inh 8%.
CC(C)(C)n1nc2c(c1NC(=O)c1ccc(F)c(F)c1)CS(=O)(=O)C2 was read as RORgamma inh -14%, VP16 counter 2%, TDP1 cell CPT 1%, DT40 TDP1 no CPT 16µM*, ELG1 repair inh 4% and 12-LOX inh 0%.
`CC(=O)c1cccc(S(=O)(=O)NCc2c(C)nn(Cc3ccccc3)c2C)c1` gave 12-LOX inh 17%.

Compound activity deposited in PubChem by National Center for Advancing Translational Sciences (NCATS).
